Of roughly 7,900 targets only a part is listed; those with a hit were picked by preference. About 0.6% of all pairs of compound and target were hits. Values without a mark were called inactive.

Sequence of UniProt Q13409 (Q13409 whole entry, looked up): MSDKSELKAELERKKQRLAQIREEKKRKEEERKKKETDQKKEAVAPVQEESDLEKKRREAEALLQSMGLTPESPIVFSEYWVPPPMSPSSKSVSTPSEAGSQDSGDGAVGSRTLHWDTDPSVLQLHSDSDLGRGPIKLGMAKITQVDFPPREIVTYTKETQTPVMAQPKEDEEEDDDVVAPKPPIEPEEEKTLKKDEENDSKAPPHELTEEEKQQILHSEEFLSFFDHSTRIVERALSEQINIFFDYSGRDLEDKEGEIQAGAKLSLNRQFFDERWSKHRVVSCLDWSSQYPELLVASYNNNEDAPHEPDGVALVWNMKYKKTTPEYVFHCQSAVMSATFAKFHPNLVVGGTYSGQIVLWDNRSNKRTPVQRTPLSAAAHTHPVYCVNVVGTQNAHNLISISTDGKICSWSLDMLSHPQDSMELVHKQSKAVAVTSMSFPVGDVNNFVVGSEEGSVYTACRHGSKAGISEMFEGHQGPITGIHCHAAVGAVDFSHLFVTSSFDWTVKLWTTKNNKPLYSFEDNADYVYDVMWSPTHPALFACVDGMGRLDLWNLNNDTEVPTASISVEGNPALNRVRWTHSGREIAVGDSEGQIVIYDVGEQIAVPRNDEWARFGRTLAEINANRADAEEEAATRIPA
Sequence of UniProt O60610 (O60610 whole entry, looked up): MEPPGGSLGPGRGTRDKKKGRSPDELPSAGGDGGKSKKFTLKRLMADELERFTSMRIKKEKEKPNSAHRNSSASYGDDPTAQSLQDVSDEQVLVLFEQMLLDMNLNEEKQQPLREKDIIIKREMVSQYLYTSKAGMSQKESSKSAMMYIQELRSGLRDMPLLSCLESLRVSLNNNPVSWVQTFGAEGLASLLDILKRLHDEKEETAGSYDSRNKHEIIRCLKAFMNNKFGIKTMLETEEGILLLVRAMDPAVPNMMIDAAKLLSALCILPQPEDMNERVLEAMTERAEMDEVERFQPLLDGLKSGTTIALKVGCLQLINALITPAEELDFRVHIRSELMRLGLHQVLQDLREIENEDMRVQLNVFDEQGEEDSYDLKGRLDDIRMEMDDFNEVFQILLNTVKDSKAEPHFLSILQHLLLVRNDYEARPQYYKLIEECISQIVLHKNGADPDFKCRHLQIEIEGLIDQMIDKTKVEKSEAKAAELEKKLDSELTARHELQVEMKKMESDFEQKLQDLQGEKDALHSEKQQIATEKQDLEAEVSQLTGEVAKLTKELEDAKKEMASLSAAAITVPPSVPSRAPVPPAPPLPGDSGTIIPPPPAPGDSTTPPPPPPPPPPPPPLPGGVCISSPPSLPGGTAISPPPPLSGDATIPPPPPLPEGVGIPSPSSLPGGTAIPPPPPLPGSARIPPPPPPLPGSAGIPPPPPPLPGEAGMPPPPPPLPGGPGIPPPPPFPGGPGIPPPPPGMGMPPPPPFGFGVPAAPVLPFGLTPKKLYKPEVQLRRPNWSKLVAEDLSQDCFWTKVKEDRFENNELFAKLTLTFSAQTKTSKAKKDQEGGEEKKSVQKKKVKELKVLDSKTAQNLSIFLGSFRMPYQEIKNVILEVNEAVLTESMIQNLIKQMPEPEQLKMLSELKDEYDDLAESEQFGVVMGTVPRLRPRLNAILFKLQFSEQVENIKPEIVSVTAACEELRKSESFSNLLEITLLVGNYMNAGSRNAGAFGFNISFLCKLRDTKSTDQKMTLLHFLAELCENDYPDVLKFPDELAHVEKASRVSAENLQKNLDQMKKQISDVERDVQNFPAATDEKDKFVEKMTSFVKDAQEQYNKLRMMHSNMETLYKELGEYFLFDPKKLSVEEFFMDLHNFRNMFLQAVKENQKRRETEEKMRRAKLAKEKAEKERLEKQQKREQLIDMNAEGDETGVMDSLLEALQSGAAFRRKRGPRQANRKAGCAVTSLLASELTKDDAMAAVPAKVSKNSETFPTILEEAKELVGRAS
Sequence of UniProt P24534 (P24534 whole entry, looked up): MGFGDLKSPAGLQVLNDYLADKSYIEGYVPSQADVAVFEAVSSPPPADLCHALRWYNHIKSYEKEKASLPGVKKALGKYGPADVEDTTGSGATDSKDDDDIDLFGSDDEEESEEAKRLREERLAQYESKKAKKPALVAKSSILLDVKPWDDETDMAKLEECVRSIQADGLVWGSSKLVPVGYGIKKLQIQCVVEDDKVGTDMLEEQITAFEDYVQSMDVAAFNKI
Sequence of UniProt Q86UK5 (Q86UK5 whole entry, looked up): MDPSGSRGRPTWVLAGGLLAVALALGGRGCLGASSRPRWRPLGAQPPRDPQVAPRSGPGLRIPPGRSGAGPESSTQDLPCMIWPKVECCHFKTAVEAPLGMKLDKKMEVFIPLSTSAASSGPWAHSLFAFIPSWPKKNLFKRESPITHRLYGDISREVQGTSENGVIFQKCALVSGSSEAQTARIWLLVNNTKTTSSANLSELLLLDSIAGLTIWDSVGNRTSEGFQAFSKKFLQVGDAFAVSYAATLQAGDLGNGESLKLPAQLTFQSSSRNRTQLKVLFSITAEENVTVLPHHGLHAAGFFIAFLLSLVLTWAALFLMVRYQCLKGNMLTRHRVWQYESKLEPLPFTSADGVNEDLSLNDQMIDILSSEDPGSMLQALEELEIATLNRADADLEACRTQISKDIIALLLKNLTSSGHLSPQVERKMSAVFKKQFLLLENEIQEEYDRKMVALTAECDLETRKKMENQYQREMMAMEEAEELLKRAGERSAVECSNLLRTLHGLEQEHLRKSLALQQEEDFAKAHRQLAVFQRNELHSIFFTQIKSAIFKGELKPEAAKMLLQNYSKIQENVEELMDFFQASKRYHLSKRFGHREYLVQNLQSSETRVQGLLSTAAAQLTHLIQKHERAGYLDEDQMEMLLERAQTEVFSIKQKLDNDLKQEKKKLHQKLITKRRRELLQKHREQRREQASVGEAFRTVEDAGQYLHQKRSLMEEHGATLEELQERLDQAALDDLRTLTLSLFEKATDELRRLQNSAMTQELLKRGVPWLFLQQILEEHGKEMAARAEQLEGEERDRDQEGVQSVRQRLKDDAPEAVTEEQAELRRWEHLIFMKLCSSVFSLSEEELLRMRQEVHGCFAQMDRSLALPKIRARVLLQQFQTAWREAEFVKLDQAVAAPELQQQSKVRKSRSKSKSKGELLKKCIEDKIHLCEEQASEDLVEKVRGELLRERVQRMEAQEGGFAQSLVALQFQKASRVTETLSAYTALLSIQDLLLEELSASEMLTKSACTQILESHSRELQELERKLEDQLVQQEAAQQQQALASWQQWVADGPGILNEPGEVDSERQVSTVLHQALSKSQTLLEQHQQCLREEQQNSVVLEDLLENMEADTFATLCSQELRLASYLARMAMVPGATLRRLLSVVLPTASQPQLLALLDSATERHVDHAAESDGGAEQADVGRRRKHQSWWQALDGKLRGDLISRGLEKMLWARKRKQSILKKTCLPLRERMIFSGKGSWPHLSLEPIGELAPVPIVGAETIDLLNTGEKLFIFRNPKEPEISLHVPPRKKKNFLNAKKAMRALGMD
Sequence of UniProt Q9BSJ8 (Q9BSJ8 whole entry, looked up): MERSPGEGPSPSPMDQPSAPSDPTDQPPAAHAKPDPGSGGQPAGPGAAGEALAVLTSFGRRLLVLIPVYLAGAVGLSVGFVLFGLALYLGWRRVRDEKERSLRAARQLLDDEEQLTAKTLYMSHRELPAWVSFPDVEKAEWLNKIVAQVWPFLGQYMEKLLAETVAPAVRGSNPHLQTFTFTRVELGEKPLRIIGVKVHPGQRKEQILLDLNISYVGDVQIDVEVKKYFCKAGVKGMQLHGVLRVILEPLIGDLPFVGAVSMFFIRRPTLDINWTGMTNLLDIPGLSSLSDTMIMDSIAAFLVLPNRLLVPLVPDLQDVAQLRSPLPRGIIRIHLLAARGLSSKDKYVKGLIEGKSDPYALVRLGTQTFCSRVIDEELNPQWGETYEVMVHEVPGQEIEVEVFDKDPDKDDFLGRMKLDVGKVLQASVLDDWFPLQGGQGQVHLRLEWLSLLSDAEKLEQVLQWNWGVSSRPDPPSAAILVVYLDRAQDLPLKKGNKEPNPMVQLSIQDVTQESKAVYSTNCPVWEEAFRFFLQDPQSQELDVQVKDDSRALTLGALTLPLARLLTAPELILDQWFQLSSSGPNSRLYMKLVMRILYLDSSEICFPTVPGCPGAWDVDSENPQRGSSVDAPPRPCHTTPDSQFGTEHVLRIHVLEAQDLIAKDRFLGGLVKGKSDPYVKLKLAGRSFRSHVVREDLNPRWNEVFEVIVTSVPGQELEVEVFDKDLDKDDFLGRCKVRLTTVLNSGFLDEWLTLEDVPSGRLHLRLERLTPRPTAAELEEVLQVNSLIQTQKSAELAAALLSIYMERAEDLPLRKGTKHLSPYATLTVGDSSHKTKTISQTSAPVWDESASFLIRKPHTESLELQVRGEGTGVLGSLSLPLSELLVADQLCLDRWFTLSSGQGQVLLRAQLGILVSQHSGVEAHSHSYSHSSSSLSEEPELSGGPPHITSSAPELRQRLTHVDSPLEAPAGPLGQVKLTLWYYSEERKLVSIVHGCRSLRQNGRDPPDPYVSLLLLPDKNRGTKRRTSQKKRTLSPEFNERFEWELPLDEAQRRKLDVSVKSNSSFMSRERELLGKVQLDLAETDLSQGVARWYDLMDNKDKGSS
Sequence of UniProt P26641 (P26641 whole entry, looked up): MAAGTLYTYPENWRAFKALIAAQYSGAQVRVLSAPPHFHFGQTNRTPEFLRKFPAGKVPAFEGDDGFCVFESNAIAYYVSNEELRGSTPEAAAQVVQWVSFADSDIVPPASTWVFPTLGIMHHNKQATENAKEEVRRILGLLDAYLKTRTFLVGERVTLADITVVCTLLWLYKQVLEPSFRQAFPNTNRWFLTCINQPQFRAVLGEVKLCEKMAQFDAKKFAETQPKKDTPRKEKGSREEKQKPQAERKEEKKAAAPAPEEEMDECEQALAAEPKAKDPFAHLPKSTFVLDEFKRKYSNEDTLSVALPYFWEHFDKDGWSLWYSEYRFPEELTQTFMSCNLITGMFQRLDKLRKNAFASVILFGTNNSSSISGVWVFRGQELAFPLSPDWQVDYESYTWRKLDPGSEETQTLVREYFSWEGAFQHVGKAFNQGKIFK

Compound in this assay: c1cn2cc(-c3ccc4cn[nH]c4c3)nc(Nc3ccc(N4CCOCC4)cc3)c2n1 [entospletinib]
In words: log2 fold change, soluble protein after heating vs DMSO (PISA); higher = thermal stabilisation; K562 cells, 10 uM, 30 min; active = over 0.2 and 3.5 SD of the protein, either way, in both replicates (recomputed). Summed up:
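Thermal stability values are relative to control samples and come from duplicates. They are expressed as log2 fold changes. For measurement, K562 cells (2×10^6 cells/mL) received 10 μM compound for 30 min, and aliquots were heated for 3 min over 48°C-58°C, pooled, and extracted at 4°C in PBS with 0.5% NP-40. Soluble protein, the supernatant after 21,000xg for 90 min, was quantified by TMTpro 16plex LC-MS/MS with equalised channel sums.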
Regarding DUS3L (UniProt Q96G46), the log2 fold change was -0.086.

Regarding DAB2 (UniProt P98082), the log2 fold change is 0.043.

On to DPH5 isoform 5 (UniProt Q9H2P9), for which the log2 fold change was -0.045.

For the target EHD2 (UniProt Q9NZN4), the log2 fold change was -0.038.

For the target EXOC4 (UniProt Q96A65), the log2 fold change is -0.067.

On to DOHH (UniProt Q9BU89), for which the log2 fold change is 0.1.

With DCAF4 (UniProt Q8WV16), the log2 fold change is -0.146.

As for DOLPP1 (UniProt Q86YN1), the log2 fold change is 0.055.

Regarding EVC2 (UniProt Q86UK5), the log2 fold change is -0.104.

Take EEF1AKNMT (UniProt Q8N6R0): the log2 fold change was 0.059.

For ESYT1 isoform 2 (UniProt Q9BSJ8), the log2 fold change was 0.003.

For DBN1 isoform 3 (UniProt Q16643), the log2 fold change was -0.038.

In the case of DIAPH1 (UniProt O60610), the log2 fold change was 0.1.

CYBA (UniProt P13498): the log2 fold change is 0.069.

For EEF1B2 (UniProt P24534), the log2 fold change was 0.038.

Take EDC4 (UniProt Q6P2E9): the log2 fold change was 0.044.

For DERPC (UniProt P0CG12), the log2 fold change is 0.125.

CTSZ (UniProt Q9UBR2): the log2 fold change was 0.13.

EEF1G isoform 2 (UniProt P26641): the log2 fold change was -0.012.

Consider F5 (UniProt P12259), for which the log2 fold change is 0.133.

With CYB561A3 isoform 2 (UniProt Q8NBI2), the log2 fold change was 0.315.

With DDX5 (UniProt P17844), the log2 fold change is -0.019.

For the target DYNC1I2 isoform 5 (UniProt Q13409), the log2 fold change is 0.038.

With EHBP1L1 (UniProt Q8N3D4), the log2 fold change was -0.013.

As for DMXL1 (UniProt Q9Y485), the log2 fold change was 0.04.

Regarding FAM193B (UniProt Q96PV7), the log2 fold change was -0.031.

For the target DDX27 (UniProt Q96GQ7), the log2 fold change was -0.035.

On to CUEDC2 (UniProt Q9H467), for which the log2 fold change was 0.01.

Consider DYNC1I2 isoform 2 (UniProt Q13409), for which the log2 fold change was 0.082.

In the case of EIF2AK3 (UniProt Q9NZJ5), the log2 fold change is -0.03.

Consider DNAH5 (UniProt Q8TE73), for which the log2 fold change is -0.039.

In the case of E2F4 (UniProt Q16254), the log2 fold change is 0.02.

As for FADS3 (UniProt Q9Y5Q0), the log2 fold change is 0.035.

EFCAB14 (UniProt O75071): the log2 fold change was 0.001.

Consider EXOC8 (UniProt Q8IYI6), for which the log2 fold change is -0.013.

The values are drawn from the supplement of paper PMC10849652.
